# According to PubChem BioAssay AID2061324 (National Center for Advancing Translational Sciences (NCATS), 2025):
# Inconclusive results are not listed. The source made the active and inactive calls. The call rests on the fitted dose curve; in most records, active means well fitted inhibition curve with a large enough effect; inconclusive means small, poorly fitted or top-dose-only effect; inactive means flat fitted curve, though single readings scatter. Square brackets hold non-standard residues; d marks the D form. Peptide text beside a SMILES is read from it. Dolaproine = CO[C@@H]([C@@H]1CCCN1)[C@@H](C)C(=O)O; Dil = CC[C@H](C)[C@H](NC)[C@@H](CC(=O)O)OC; NMeV = CN[C@H](C(=O)O)C(C)C
# Experiment: Identification of antibody-drug conjugate (ADC) payloads which are substrates of ATP-binding cassette drug efflux transporters: ABCG2-HEK293-pcDNA cell line
# Details: ABCG2-HEK293 transfected cells viability, CellTiter-Glo, 48 h
# Source text: Antibody-drug conjugates (ADCs) feature an antibody recognizing a specific protein joined to a potent toxic payload. Numerous antibody-drug conjugates have received FDA approval; however, clinical resistance arises. Resistance mechanisms include decreased expression or mutation of the antibody target, impaired payload release, or increased expression of ATP-binding cassette (ABC) efflux transporters associated with multidrug resistance. We therefore sought to characterize the interaction of ABC multidrug transporters with ADC payloads. We performed a high-throughput screen with 27 common ADC payloads using cells lines expressing ABC transporters P-glycoprotein (P-gp, encoded by ABCB1) or ABCG2 (encoded by ABCG2). Confirmatory assays were also performed using cells transfected to express P-gp, ABCG2, or MRP1 (encoded by ABCC1). Several commonly used ADC payloads were substrates of P-gp, including calicheamicin gamma1, monomethyl auristatin E, DM1, and DM4. All the pyrrolobenzodiazepines tested - SJG136, SGD-1882, SG2057, and SG3199 - were substrates of P-gp, ABCG2, and MRP1. […] These findings highlight the risk of transporter-mediated resistance with certain ADC payloads and underscore the importance of selecting payloads that evade ABC transporter recognition in future ADC development.
# HEK-293 cells were transfected with empty vector (pcDNA) or vector containing the human ABCB1 (MDR-19), ABCG2 (R-5), or ABCC1 gene (MRP1) and were maintained in EMEM with 2 mg/mL G418 added to maintain transporter expression. The HeLa derivative KB-3-1 and the P-gp overexpressing KB-8-5-11 subline were maintained in DMEM; KB-8-5-11 additionally received 100 ng/mL colchicine. H460 parental cells were obtained from the Division of Cancer Treatment and Diagnosis Tumor Repository, National Cancer Institute at Frederick, MD and were cultured in RPMI. The ABCG2 expressing subline H460 MX20 was generated by selecting H460 cells in 20 nM mitoxantrone. Media in all cases was supplemented with 10% FBS and 1% penicillin-streptomycin. We explored 27 common ADC payloads, in two orthogonal, paired cell line sets-a drug selected and transfected set for each transporter--to identify substrates of the ABC transporters P-gp and ABCG2. Compounds were sourced from Levena Biopharma (San Diego, CA), Selleck Chem (Houston, TX), ChemieTek (Indianapolis, IN), or Microsource Discovery Systems (Gaylordsville, CT). Screening was performed as previously described. Briefly, cells were plated at a density of 500 cells/well in 1536 well plates with compounds added using a 1536-head pin tool (Kalypsys, San Diego CA). Cells were incubated with cytotoxic drugs and processed with CellTiter Glo reagent (Promega, Madison, WI) to determine viability after 48 hours. P-gp substrates were identified by comparing compound activity between paired sets of low-expressing (sensitive) and over-expressing (resistant) cell lines.
row,SMILES,Potency
1,CC[C@H](C)[C@@H]([C@@H](CC(=O)N1CCC[C@H]1[C@H](OC)[C@@H](C)C(=O)N[C@@H](Cc1ccccc1)C(=O)O)OC)N(C)C(=O)[C@@H](NC(=O)[C@@H](NC)C(C)C)C(C)C (H-[NMeV]V[Dil][Dolaproine]F-OH),3360 nM (active)
2,Cc1nc(Nc2ncc(C(=O)Nc3c(C)cccc3Cl)s2)cc(N2CCN(CCO)CC2)n1,4750 nM (active)
3,CCN[C@H]1CO[C@@H](O[C@H]2[C@H](O[C@H]3C#C/C=C\C#C[C@]4(O)CC(=O)C(NC(=O)OC)=C3/C4=C\CSSSC)O[C@H](C)[C@@H](NO[C@H]3C[C@H](O)[C@H](SC(=O)c4c(C)c(I)c(O[C@@H]5O[C@@H](C)[C@H](O)[C@@H](OC)[C@H]5O)c(OC)c4OC)[C@@H](C)O3)[C@@H]2O)C[C@@H]1OC,1.1 nM (active)
4,COC(=O)c1cc2c3c(cc(O)c2[nH]1)N(C(=O)c1cc2cc(OC)c(OC)c(OC)c2[nH]1)CC3CCl (stereo unspecified),3.4 nM (active)
5,CC[C@]1(O)CC2CN(CCc3c([nH]c4ccccc34)[C@@](C(=O)OC)(c3cc4c(cc3OC)N(C)[C@H]3[C@@](O)(C(=O)OC)[C@H](OC(C)=O)[C@]5(CC)C=CCN6CC[C@]43[C@@H]65)C2)C1 (stereo partly specified),300 nM (active)
6,COc1cc2cc(c1Cl)N(C)C(=O)C[C@H](O)[C@]1(C)O[C@H]1[C@H](C)C1C[C@@](O)(NC(=O)O1)[C@H](OC)/C=C/C=C(\C)C2,4750 nM (active)
7,CC(C)(C)OC(=O)Nc1ccc2[nH]c(C(=O)N3C[C@@H](CCl)c4c3cc(O)c3ccccc43)cc2c1,16.9 nM (active)
8,COc1cccc2c1C(=O)c1c(O)c3c(c(O)c1C2=O)C[C@@](O)(C(=O)CO)C[C@@H]3O[C@H]1C[C@H]2[C@H](O[C@@H]3[C@@H](OC)OCCN32)[C@H](C)O1,0.2 nM (active)
9,CN(C)CCOc1ccc2[nH]c(C(=O)N3C[C@@H](CCl)c4c3cc(O)c3ccccc43)cc2c1,0.8 nM (active)
10,CC[C@H](C)[C@@H]([C@H](N)CC(=O)N1CCC[C@H]1[C@H](OC)[C@@H](C)C(=O)N[C@@H](Cc1ccccc1)c1nccs1)N(C)C(=O)[C@@H](NC(=O)[C@H](C(C)C)N(C)C)C(C)C,6 nM (active)
11,CCN(C(C)=O)[C@H]1CO[C@@H](O[C@H]2[C@H](O[C@H]3C#C/C=C\C#C[C@]4(O)CC(=O)C(NC(=O)OC)=C3/C4=C\CSSSC)O[C@H](C)[C@@H](NO[C@H]3C[C@H](O)[C@H](SC(=O)c4c(C)c(I)c(O[C@@H]5O[C@@H](C)[C@H](O)[C@@H](OC)[C@H]5O)c(OC)c4OC)[C@@H](C)O3)[C@@H]2O)C[C@@H]1OC,2.7 nM (active)
